Compound activity as filed in PubChem.
Hits are enriched below; roughly 2.4% of the tested compounds scored in any of these assays.
D2 PAM-1 = positive allosteric modulators of human D2 dopamine receptor; HEK293 T-REx D2, calcium flux, EC20 dopamine potentiation; potentiation, % at 10 µM; P14416; 340,000 compounds, 0.34% hits;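 active means potentiation over 3 SD above the plate norm, cut at about 30% in these data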
Target sequence (P14416 whole entry, looked up): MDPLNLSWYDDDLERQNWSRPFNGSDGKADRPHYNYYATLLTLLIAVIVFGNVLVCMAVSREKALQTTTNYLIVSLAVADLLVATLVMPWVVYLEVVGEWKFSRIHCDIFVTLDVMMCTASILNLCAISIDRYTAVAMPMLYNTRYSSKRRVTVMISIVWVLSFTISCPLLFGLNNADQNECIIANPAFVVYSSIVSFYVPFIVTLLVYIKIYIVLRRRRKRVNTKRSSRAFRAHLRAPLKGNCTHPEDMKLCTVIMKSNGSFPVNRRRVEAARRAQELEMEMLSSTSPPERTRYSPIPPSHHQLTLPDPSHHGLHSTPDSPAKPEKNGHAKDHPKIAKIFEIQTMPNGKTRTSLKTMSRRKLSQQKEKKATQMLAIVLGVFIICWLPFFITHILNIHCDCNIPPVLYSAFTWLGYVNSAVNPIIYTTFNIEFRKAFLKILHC
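Potentiation of an EC20 dopamine calcium response measured kinetically over 180 s, after a preceding 180 s compound-only read flagging agonists. Cells: inducible Hek293 Trex D2 line, 4000/well, cultured overnight at 30 C before dye loading.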
D2 PAM-2 = potentiates the human D2 dopamine receptor allosterically; P14416; DiscoveRx D2 beta-arrestin cells, luminescence, 90 min; 100% = 57 uM dopamine signal; potentiation, % (no concentration beside the values); 360,000 compounds, 0.23% hits; AID 624464; in the data active means potentiation above about 50%; inconclusive means mostly about 30% to 49%
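PathHunter beta-arrestin assay in DiscoveRx D2 cells. Compounds were added with an EC20 of dopamine (50 nM final) for 90 min at 37 deg C. Luminescence was read 1 h after detection reagent, with 57 uM dopamine as the EC100 control.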
D2 ag-1 = D2 dopamine receptor (human) agonism | 340,000 compounds, 0.53% hits | AID 485358 | activation, % at 2 µM | HEK293 T-REx D2 cells, calcium flux agonist mode;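 active means activation over 3 SD above normal in the single-dose calcium agonist read, cut at about 30% in these data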
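Agonism scored from kinetic calcium signal (1 read/sec, 180 s) following compound pin transfer, after a 10 s baseline. Cells: HEK293 Trex line expressing inducible D2 receptor coupled to calcium, dye-loaded after overnight culture at 30 C.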
D2 antagonist = antagonizes the human D2 dopamine receptor; P14416; HEK293 TREx D2 cells, calcium flux, dopamine EC80; inhibition, % at 10 µM; 340,000 compounds, 2% hits; AID 485344; in the data active means inhibition above about 30%; inactive means below that, where a call was filed
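Calcium mobilization kinetics were recorded at 1 s intervals in tetracycline-induced HEK293 T-REx D2 cells, first for 180 s after compound addition and then 180 s after EC80 dopamine.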
D2 ag-2 = human D2 receptor agonism in beta-arrestin assay; P14416; 360,000 compounds, 0.084% hits; DiscoveRx PathHunter D2 beta-arrestin, luminescence, 90 min; 100% = 57 uM dopamine signal; activation, % (test concentration not listed); in the data active means activation above about 40%; inconclusive means between about 15% and that limit
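DiscoveRx PathHunter D2 beta-arrestin cells (2,100/well) attached overnight, then compound-stimulated 90 min at 37 C in HBSS/10 mM HEPES/0.1% Tween-20 buffer; beta-galactosidase complementation read by luminescence after 1 h at ambient temperature. Dopamine 57 uM final (EC100) as control.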
Large screens that a line does not name were inactive.

O=C(Nc1ccc(Cl)c(C(F)(F)F)c1)C1CCCN(S(=O)(=O)c2cccc3cccnc23)C1 (stereo not drawn)	none (no result: D2 PAM-2, D2 antagonist, D2 ag-2)
CC(C)CCNC(=O)CCn1c(=S)oc2ccccc21	D2 PAM-1 44
Cc1nn(CC(=O)Nc2ccc(Br)cc2F)c(=O)c2cccn12	D2 antagonist 47
COc1ccc(C(=O)Nc2nc(C)c(C(C)=O)s2)cc1S(=O)(=O)N1CCOCC1	D2 antagonist 30
CC(=NNC(=O)c1ccncc1)c1cc(Cl)ccc1Cl	none (no result: D2 PAM-1, D2 ag-1, D2 antagonist)
Cc1ccc(NC(=O)CN(C)C(=O)c2cccc(S(=O)(=O)NCc3ccccc3)c2)cc1	D2 antagonist 46
CCn1cnc2sc(C(=O)N3CCN(Cc4ccc5c(c4)OCO5)CC3)c(C)c2c1=O	D2 ag-1 33 (no result: D2 PAM-2, D2 ag-2)
CCOc1ccc(-c2nnc3n2N=C(c2ccc(OC)cc2)CS3)cc1	none
Cc1cc(C)c2ccc(N)nc2c1O	none
CCOC(=O)Cn1c(=O)n(C2CCCCC2)c2nc(-c3c(F)cccc3Cl)nc(C(N)=O)c21	none (no result: D2 PAM-2, D2 antagonist, D2 ag-2)
COc1ccc(CCNC(=O)c2ccc3c(c2)c(C)c(C)n3Cc2ccc(F)cc2)c(OC)c1OC	none (no result: D2 PAM-2, D2 antagonist, D2 ag-2)
COc1ccccc1N1CCN(C(=O)c2oc3ccccc3c2N)CC1	none (no result: D2 PAM-2, D2 antagonist, D2 ag-2)
COc1ccc(NC(=O)C(C)n2nc(-c3cc(C)ccc3C)c3c(c2=O)CCCC3)cc1 (stereo not drawn)	none (no result: D2 PAM-2, D2 antagonist, D2 ag-2)
CCN(c1ccc(NC(=O)c2cccc(S(=O)(=O)N3CCN(C)CC3)c2)cc1)C(C)C	none
Cc1ccc(CNC(=O)CCCN2C(=O)CCn3nc(-c4cn(C)c5ccccc45)cc32)cc1	none (no result: D2 PAM-2, D2 antagonist, D2 ag-2)
CCN1CCc2nc3sc(C(=O)Nc4cccc(Cl)c4C)c(N)c3cc2C1	none (no result: D2 PAM-2, D2 antagonist, D2 ag-2)
COc1ccc(N2CCN(C3CCCN(Cc4ccc(F)cc4)C3)CC2)cc1 (stereo not drawn)	none
CCOc1nc(C)ccc1-c1noc(-c2ccco2)n1	D2 PAM-1 35
CCOc1ccccc1CNC(=O)c1sc2ncccc2c1-n1cccc1	none (no result: D2 PAM-2, D2 antagonist, D2 ag-2)
Cc1ccccc1OCCCCN1CCCCC1	D2 antagonist 50
CCOc1nc(C)ccc1-c1noc(-c2ccccn2)n1	none
COc1ccc(CC(=O)OCC(=O)Nc2ccc3[nH]c(=O)[nH]c3c2)cc1	D2 PAM-2 inconclusive
COC(=O)c1c(-c2ccc(Cl)cc2)noc1N1CCN(c2cccc(C)c2C)CC1	none (no result: D2 PAM-2, D2 antagonist, D2 ag-2)
c1ccc(-c2csc(=Nc3cccnc3)n2CC2CCCO2)cc1 (stereo not drawn)	D2 antagonist 30
Cc1ccc(S(=O)(=O)NCCSc2nncn2C)cc1	D2 PAM-1 35
CCOc1cc(C(=O)Nc2ccc(S(=O)(=O)N3CCOCC3)cc2)cc(OCC)c1OCC	none
CCN(CC)S(=O)(=O)c1ccc(NC(=O)c2ccc(CN3CCOCC3)cc2)cc1	D2 PAM-1 30
CCC(CC)C(=O)Nc1nnc(S(=O)(=O)N2CCCCCC2)s1	D2 antagonist 31.9
C[C@H](O)Cc1cn(-c2cc3cc(C#Cc4ccsc4)ccc3oc2=O)nn1	none
CCOC(=O)C(=CNCC(=O)OC)C(=O)OCC	D2 antagonist 36
COCCNc1nc(NCC2CCCCC2)c2sc(-c3ccccc3)cc2n1	D2 ag-2 inconclusive (no result: D2 PAM-1, D2 ag-1, D2 antagonist)
COc1cc(NC(=O)CCC(=O)Nc2ccc3nc(N4CCOCC4)cc(C)c3c2)cc(OC)c1OC	D2 antagonist 31
Cc1cccc(-c2nc(CS(=O)CC(=O)NCc3cccs3)c(C)o2)c1 (stereo not drawn)	D2 antagonist 39.1
CN(CCOc1ccccc1)CCOc1ccccc1	D2 antagonist 37
COc1cc(C(=O)Nc2cc(S(C)(=O)=O)ccc2Cl)ccc1OCC(=O)N1CCOCC1	D2 antagonist 36
O=C(COc1ccc2ccccc2c1)NNC(=O)Cc1ccccc1	none
O=C1NCCCc2c1oc1ccc(O)cc21	none
Cc1ccc(S(=O)(=O)c2cc3ccccc3oc2=O)cc1	none
COc1ccc(Cl)cc1CNC[C@H]1O[C@@H](n2cnc3c(=O)[nH]c(N)nc32)[C@H](O)[C@@H]1O	none (no result: D2 PAM-1, D2 ag-1, D2 antagonist)
O=C(COc1ccc2ccccc2c1)NNC(=O)c1ccccc1	D2 antagonist 48
c1ccc(-c2nnc3n2N=C(c2ccc4c(c2)OCO4)CS3)nc1	none
CCOC(=O)c1c(N)n(-c2ccc(CC)cc2)c2nc3ccccc3nc12	none (no result: D2 PAM-2, D2 antagonist, D2 ag-2)
Cc1ccc(C(=O)OCC(=O)N(C)c2c(N)n(Cc3ccccc3)c(=O)[nH]c2=O)s1	none
OC(CN1CCNCC1)Cn1ccc2ccccc21 (stereo not drawn)	none (no result: D2 PAM-2, D2 ag-2)
COc1ccccc1C1CCN(Cc2cccc3ccccc23)CC1	D2 antagonist 82
CC12CCC(C(=O)N(CSC(=S)N/N=C\c3ccccc3)C1=O)C2(C)C (stereo not drawn)	D2 antagonist 32
Cc1ccc(/C=C/c2onc(C)c2S(=O)(=O)N2CCC(C(=O)Nc3ccccc3C(F)(F)F)CC2)cc1	none (no result: D2 PAM-1, D2 PAM-2, D2 antagonist, D2 ag-2)
COc1ccc(Cl)cc1NC(=O)CN(C)C(=O)CCNC(=O)c1ccccc1OC	D2 antagonist 31
N/C(=N\OC(=O)c1ccccc1)c1ccncc1	none
CCOC(=O)c1sc(=S)n(-c2ccc(C)cc2)c1SC	D2 antagonist 48
COc1ccccc1N1CCN(CCCCOc2c(OC)cccc2OC)CC1	D2 antagonist 78.4
O=C(N/N=C/c1c(F)cccc1Cl)c1ccc(Cn2cc(Br)cn2)o1	none
CCCN1CC23C=CC(O2)C(C(=O)O)C3C1=O (stereo not drawn)	D2 antagonist 47.6
Cc1noc(C)c1S(=O)(=O)N1CCC(C(=O)NCCC2=CCCCC2)CC1	none
COC(=O)c1ccc(CNC(=O)c2ccc3c(c2)NC(=O)CS3)cc1	D2 antagonist 37
Cc1onc(C(=O)Nc2sc3c(c2C#N)CCCC3)c1[N+](=O)[O-]	D2 ag-1 37
COc1ccc(C2(NC(C)=O)CCN(C(=O)c3ccco3)CC2)cc1	D2 antagonist 33
CCOc1ccc(CC(=O)N2CCc3cc(OC)c(OC)cc3C2COc2ccc3c(C)cc(=O)oc3c2)cc1 (stereo not drawn)	none (no result: D2 PAM-2, D2 antagonist, D2 ag-2)
CCN1CCN(Cc2cccc(Oc3ccc(Cl)cc3)c2)CC1	none
CCCc1cc(=O)oc2c3c(cc(OCC(=O)N[C@@H](C)C(=O)O)c12)OC(C)(C)CC3	D2 antagonist 33
COc1cccc(N2CCN(c3ncnc4c3[nH]c3ccc(F)cc34)CC2C)c1 (stereo not drawn)	D2 PAM-2 51.9
CCCCCCC(C)NC(=S)Nc1cc(S(=O)(=O)N(C)C)ccc1C (stereo not drawn)	D2 antagonist 92
COc1ccc(N2CCN(C(=O)CCS(=O)(=O)c3ccc(OC)cc3)CC2)cc1	D2 PAM-1 32
COc1ccc(OC)c(CN2CCN(C(=O)c3ccc(F)cc3)CC2)c1	D2 antagonist 41
N#CC(C(=O)NC1CCCCC1)c1nc2ccccc2nc1N1CCOCC1 (stereo not drawn)	none (no result: D2 PAM-2, D2 ag-2)
O=C(N/N=C/C=C\c1ccccc1[N+](=O)[O-])c1ccccn1	D2 antagonist 81
CCOc1ccc(CN(C)CC(O)COC(c2ccc(OC)cc2)c2ccc(OC)cc2)cc1 (stereo not drawn)	D2 antagonist 30
